From PubChem BioAssay (Tox21)
Records with an inconclusive call do not appear. The source made the active and inactive calls. Unless noted, calls come from the whole dose curve.

Assays:
[1] = Nuclear factor erythroid 2-related factor 2/antioxidant responsive element (Nrf2/ARE) small molecule agonists: qHTS cell viability counter screen in human keratinocytes (AID 1919968; active = well fitted curve in the direction sought with a large enough effect in the repeat runs; an effect the other way counts as inactive or inconclusive; note: nearly all actives have a fitted effect of over 55% in size)
Procedure, shortened: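 KeratinoSens cells (HaCaT keratinocytes stably carrying an ARE-luciferase reporter) were seeded at 1,500 cells/well and rested 5 h at 37 C/5% CO2. They were then exposed to compounds in DMSO for 23 h. Viability was read by CellTiter-Fluor fluorescence after 1 h.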

[2] = Nuclear factor erythroid 2-related factor 2/antioxidant responsive element (Nrf2/ARE) small molecule agonists: luciferase reporter gene qHTS assay in human keratinocytes (AID 1919969); note: nearly all actives have a fitted effect of over 35% in size
[3] = molecular target: Gonadotropin-releasing hormone receptor (Homo sapiens) (UniProt P30968); experiment: Human gonadotropin-releasing hormone receptor (GnRHR) small molecule agonists, calcium flux assay in GnRHR-HEK293 cells (AID 1920063); note: nearly all actives have a fitted effect of over 35% in size
Gonadotropin-releasing hormone receptor (Homo sapiens), sequence (P30968 whole entry, looked up): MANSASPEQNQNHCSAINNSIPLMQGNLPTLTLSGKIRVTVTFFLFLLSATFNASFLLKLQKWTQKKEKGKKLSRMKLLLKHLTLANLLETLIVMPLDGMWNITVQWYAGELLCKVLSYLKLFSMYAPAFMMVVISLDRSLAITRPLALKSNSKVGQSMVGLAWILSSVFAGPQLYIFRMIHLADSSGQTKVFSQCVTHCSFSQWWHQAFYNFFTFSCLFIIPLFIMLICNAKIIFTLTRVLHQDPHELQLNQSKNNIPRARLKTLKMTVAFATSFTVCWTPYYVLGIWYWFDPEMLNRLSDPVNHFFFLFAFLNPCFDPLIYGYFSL
Procedure, shortened: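 HEK293 cells stably expressing human GnRHR were plated 18 h at 37 °C, loaded with calcium dye 1 h at 37 °C, then given compound in agonist mode; fluorescence (Ex/Em 480/540) read kinetically for 3 min at 1 s intervals.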

[4] = molecular target: KiSS-1 receptor (Homo sapiens) (UniProt Q969F8); experiment: Human kisspeptin (KISS1R) small molecule agonists, calcium flux assay in KISS1R-HEK293 cells (AID 1920064; active = well fitted curve in the direction sought with a large enough effect in the repeat runs; an effect the other way counts as inactive or inconclusive)
KiSS-1 receptor (Homo sapiens), sequence (Q969F8 whole entry, looked up): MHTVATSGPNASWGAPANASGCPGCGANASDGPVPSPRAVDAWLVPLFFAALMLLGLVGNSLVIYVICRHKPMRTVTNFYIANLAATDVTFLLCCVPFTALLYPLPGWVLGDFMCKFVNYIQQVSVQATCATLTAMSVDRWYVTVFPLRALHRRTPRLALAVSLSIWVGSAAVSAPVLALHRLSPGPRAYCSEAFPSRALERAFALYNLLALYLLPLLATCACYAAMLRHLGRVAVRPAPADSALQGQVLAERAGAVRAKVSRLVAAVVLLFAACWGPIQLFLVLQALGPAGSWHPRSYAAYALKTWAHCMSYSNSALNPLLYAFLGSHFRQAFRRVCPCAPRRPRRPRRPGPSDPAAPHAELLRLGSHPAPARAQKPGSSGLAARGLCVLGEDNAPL
Procedure, shortened: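 HEK293 cells stably expressing human KISS1R were plated 18 h at 37 °C, loaded with calcium dye for 1 h at 37 °C, then given compound by pin tool. Fluorescence (Ex/Em 480/540) was read kinetically for 3 min.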

[5] = G protein-coupled receptor (GPCR) small molecule agonists, calcium flux assay: HEK293 wild type cell line counter screen (AID 1920065)
Procedure, shortened: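 Cells were plated and cultured 18 h at 37 C/5% CO2, then loaded with calcium dye for 1 h at 37 C. Compounds in DMSO were pin-transferred in agonist mode, and fluorescence (Ex/Em 480/540) was read kinetically for 3 min at 1 s intervals.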

[6] = p53 small molecule agonists, cell-based qHTS assay with human liver microsomes (AID 1963577);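 note: p53 response element beta-lactamase reporter cells with liver microsomes plus NADPH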
Procedure, shortened: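 With metabolic activation: human liver microsomes (0.5 mg/mL final) plus NADPH (0.5 mg/mL final) added alongside compounds to p53RE-bla cells; 16 h 37 C exposure; beta-lactamase read by LiveBLAzer fluorescence.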

[7] = p53 small molecule agonists, cell-based qHTS assay with rat liver microsomes (AID 1963578)
Procedure, shortened: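 Metabolic activation by rat liver microsomes and NADPH, each 0.5 mg/mL final, added right after compounds to p53RE-bla reporter cells (4,000/well, plated 5 h earlier). 16 h at 37 C, then LiveBLAzer substrate for 2 h at room temperature in the dark; fluorescence read-out.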

[8] = p53 small molecule agonists, cell-based qHTS assay with human liver microsomes: qHTS cell viability counter screen (AID 1963579); note: nearly all actives have a fitted effect of over 45% in size
Procedure, shortened: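 Metabolic activation used human liver microsomes and NADPH, both 0.5 mg/mL final, over 16 hours at 37 C on p53RE-bla cells (4,000/well). Cytotoxicity measured by CellTiter-Glo luminescence, 30 min at room temperature.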

[9] = p53 small molecule agonists, cell-based qHTS assay with rat liver microsomes: qHTS cell viability counter screen (AID 1963580); note: nearly all actives have a fitted effect of over 45% in size
Procedure, shortened: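 HCT-116 p53RE-bla, 4,000 cells/well, 5 h pre-incubation; cpd + rat liver microsomes 0.5 mg/mL + NADPH 0.5 mg/mL (final); 16 h, 37 C; CellTiter-Glo, 30 min RT; luminescence.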

[10] = p53 small molecule agonists, cell-based qHTS assay: qHTS cell viability counter screen (AID 1963581); note: nearly all actives have a fitted effect of over 45% in size
Procedure, shortened: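 p53RE-bla HCT-116 cells were exposed to compounds for 16 h at 37 C; after the beta-lactamase FRET read in the same wells, CellTiter-Glo was added and luminescence (intracellular ATP) read after 30 min at room temperature.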

[11] = p53 small molecule agonists, cell-based qHTS assay (AID 1963582; active = well fitted activation curve with a large enough effect in the signal ratio in the repeat runs, not every such curve was filed as active; the % refers to the signal ratio)
Procedure, shortened: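 p53RE-bla beta-lactamase reporter cells rested 5 h at 37 C/5% CO2, then received compounds in DMSO by pin transfer and were incubated 16 h at 37 C. LiveBLAzer B/G FRET substrate was loaded for 2 h at room temperature before fluorescence reading.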

[12] = molecular target: 5-hydroxytryptamine receptor 2A (Homo sapiens) (UniProt P28223); experiment: 5-hydroxytryptamine receptor 2A (HTR2A) small molecule antagonists, cell-based qHTS assay (AID 1963586); note: nearly all actives have a fitted effect of over 45% in size
5-hydroxytryptamine receptor 2A (Homo sapiens), sequence (P28223 whole entry, looked up): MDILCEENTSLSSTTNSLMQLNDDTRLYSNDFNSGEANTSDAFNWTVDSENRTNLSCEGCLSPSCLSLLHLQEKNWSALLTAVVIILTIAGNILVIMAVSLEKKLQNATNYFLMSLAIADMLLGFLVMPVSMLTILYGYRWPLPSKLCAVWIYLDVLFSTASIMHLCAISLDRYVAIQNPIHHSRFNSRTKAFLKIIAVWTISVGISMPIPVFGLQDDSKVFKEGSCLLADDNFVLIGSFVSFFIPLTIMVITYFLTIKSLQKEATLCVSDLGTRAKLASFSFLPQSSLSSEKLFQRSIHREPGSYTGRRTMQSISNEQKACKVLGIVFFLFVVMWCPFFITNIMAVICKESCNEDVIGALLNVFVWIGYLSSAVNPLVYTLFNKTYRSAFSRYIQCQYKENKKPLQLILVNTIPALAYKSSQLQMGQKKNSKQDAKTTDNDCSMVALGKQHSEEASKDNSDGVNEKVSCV
Procedure, shortened: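 Antagonist-mode intracellular calcium assay: DOI (4 nM) added after 5 min compound pre-incubation at room temperature to dye-loaded HTR2A-CHO cells. Fluorescence followed for 3 min, sampled every second.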

[13] = molecular target: 5-hydroxytryptamine receptor 2A (Homo sapiens) (UniProt P28223); experiment: 5-hydroxytryptamine receptor 2A (HTR2A) small molecule agonists, cell-based qHTS assay (AID 1963587); note: nearly all actives have a fitted effect of over 30% in size
Procedure, shortened: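 Kinetic calcium-flux fluorescence (2 min, 1 sec intervals) after compound addition in agonist mode. HTR2A-CHO cells were cultured 18 h, then dye-loaded 1 h at 37 C.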

[14] = cAMP Responsive Elements (CRE) small molecule agonists, cell-based qHTS assay (AID 1963590)
Procedure, shortened: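 CRE-bla HEK 293T cells in DMEM with 10% dialyzed FBS, NEAA, pyruvate and 25 mM HEPES were plated 18 h at 37 C/5% CO2, then exposed to compounds in DMSO for 3 h before LiveBLAzer B/G FRET substrate addition.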

[15] = cAMP Responsive Elements (CRE) small molecule antagonists, cell-based qHTS assay (AID 1963591; active = well fitted inhibition curve with a large enough effect in the signal ratio in the repeat runs, not every such curve was filed as active; the % refers to the signal ratio)
Procedure, shortened: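 CRE-bla HEK293T cells were plated 18 h at 37 °C/5% CO2, pinned with compound in DMSO, then stimulated with NKH477 at 0.25 uM final for 3 h. LiveBLAzer B/G FRET substrate was added and plates incubated 2 h at room temperature.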

[16] = molecular target: Beta-2 adrenergic receptor (Homo sapiens) (UniProt P07550); experiment: Adrenergic beta2 receptor (ADRB2) small molecule antagonists, cell-based qHTS assay (AID 1963592); note: series mostly up to about 92 µM; nearly all actives have a fitted effect of over 50% in size
Beta-2 adrenergic receptor (Homo sapiens), sequence (P07550 whole entry, looked up): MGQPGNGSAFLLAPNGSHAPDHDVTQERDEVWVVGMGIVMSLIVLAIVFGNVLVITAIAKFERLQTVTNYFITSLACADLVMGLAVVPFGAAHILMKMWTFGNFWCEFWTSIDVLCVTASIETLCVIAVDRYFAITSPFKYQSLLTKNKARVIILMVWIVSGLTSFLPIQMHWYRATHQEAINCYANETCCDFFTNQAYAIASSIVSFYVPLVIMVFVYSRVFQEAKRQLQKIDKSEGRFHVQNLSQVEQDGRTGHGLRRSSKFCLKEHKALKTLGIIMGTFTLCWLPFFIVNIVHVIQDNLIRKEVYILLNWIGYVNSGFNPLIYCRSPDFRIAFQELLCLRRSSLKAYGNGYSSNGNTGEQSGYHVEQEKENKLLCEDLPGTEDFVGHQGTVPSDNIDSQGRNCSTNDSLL
Procedure, shortened: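 Cells (CHO, stable ADRB2 overexpression) incubated 18-20hr at 37C; compounds added from DMSO; agonist mix (1nM isoproterenol, 100uM IBMX, 25uM Ro-20-1724) added; 0.5hr RT; d2-cAMP and anti-cAMP-cryptate added; 1hr RT; 665/615 nm read.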

[17] = molecular target: Beta-2 adrenergic receptor (Homo sapiens) (UniProt P07550); experiment: Adrenergic beta2 receptor (ADRB2) small molecule agonists, cell-based qHTS assay (AID 1963593);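 note: CHO cells stably overexpressing human ADRB2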
Procedure, shortened: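 CHO cells stably over-expressing ADRB2 were plated overnight at 37C, then dosed with compounds plus a stimulation mix containing 100uM IBMX and 25uM Ro-20-1724 for 0.5hr at room temperature. cAMP was measured by HTRF competition, 1hr.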

[18] = molecular target: D(2) dopamine receptor (Homo sapiens) (UniProt P14416); experiment: Dopamine D2 receptor (DRD2) small molecule agonists, cell-based qHTS assay (AID 1963594); note: nearly all actives have a fitted effect of over 35% in size
D(2) dopamine receptor (Homo sapiens), sequence (P14416 whole entry, looked up): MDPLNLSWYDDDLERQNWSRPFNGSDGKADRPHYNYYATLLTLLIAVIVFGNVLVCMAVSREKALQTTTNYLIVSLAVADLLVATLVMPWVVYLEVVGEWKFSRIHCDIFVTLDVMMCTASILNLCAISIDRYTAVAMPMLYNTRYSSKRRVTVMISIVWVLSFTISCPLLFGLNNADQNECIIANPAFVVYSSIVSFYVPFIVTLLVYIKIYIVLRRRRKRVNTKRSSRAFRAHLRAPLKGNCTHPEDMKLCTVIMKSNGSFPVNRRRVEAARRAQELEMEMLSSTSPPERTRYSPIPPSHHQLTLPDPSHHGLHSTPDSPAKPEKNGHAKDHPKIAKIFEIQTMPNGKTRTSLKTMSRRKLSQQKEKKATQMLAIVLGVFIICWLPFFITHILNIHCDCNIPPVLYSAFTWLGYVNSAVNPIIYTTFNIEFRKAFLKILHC
Procedure, shortened: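 cAMP accumulation in DRD2-HEK293 cells measured by HTRF after 1 h detection; compounds added 10 min before NKH477 (200nM […]) forskolin-analogue stimulation, 30 min at room temperature, with Ro20-1724 present at 0.1 mM final.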

[19] = molecular target: D(2) dopamine receptor (Homo sapiens) (UniProt P14416); experiment: Dopamine D2 receptor (DRD2) small molecule antagonists, cell-based qHTS assay (AID 1963595; active = well fitted inhibition curve with a large enough effect in the signal ratio in the repeat runs, with a control signal flat; the % refers to the signal ratio)
Procedure, shortened: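 Antagonism was scored as restored cAMP in HEK293-DRD2 cells. These cells were stimulated with 200 nM NKH477 and 12 nM quinpirole for 30 min at room temperature, in the presence of 0.1 mM Ro20-1724.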

[20] = molecular target: Muscarinic acetylcholine receptor M1 (Homo sapiens) (UniProt P11229); experiment: Cholinergic receptor muscarinic 1 (CHRM1) small molecule antagonists, cell-based qHTS assay (AID 1963588); note: nearly all actives have a fitted effect of over 40% in size
Muscarinic acetylcholine receptor M1 (Homo sapiens), sequence (P11229 whole entry, looked up): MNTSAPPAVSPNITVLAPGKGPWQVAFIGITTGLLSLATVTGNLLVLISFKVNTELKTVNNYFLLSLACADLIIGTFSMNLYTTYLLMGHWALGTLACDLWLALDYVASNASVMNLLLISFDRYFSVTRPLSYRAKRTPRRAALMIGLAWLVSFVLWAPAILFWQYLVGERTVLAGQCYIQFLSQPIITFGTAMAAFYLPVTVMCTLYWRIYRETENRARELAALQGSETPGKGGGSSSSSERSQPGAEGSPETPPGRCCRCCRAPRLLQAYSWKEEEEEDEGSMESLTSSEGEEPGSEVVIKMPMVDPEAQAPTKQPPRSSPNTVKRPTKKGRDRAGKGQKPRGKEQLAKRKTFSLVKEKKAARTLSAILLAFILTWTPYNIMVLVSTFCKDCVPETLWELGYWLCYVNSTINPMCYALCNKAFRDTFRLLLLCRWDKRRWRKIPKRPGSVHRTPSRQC
Procedure, shortened: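 CHRM1-CHO calcium-flux assay, antagonist mode. Cells were seeded 18 h, dye-loaded 1 h at 37 C and given compound for 5 min at RT, then acetylcholine was added at 50nM. FDSS fluorescence was read 3 min; 15 concentrations, three runs.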

Measured: Potency

CC(C)OC(C)C
inactive: [1] | [2] | [3] | [4] | [5] | [6] | [7] | [8] | [9] | [10] | [11] | [12] | [13] | [14] | [15] | [16] | [17] | [18] | [19]

[Cl][Dy]([Cl])[Cl]
inactive: [1] | [2] | [3] | [4] | [5] | [6] | [7] | [8] | [9] | [10] | [11] | [12] | [13] | [14] | [15] | [16] | [17] | [18]

COC(=O)c1ccc([N+](=O)[O-])cc1
inactive: [1] | [2] | [3] | [4] | [5] | [6] | [7] | [8] | [9] | [10] | [11] | [12] | [13] | [14] | [15] | [16] | [17] | [18] | [19]

CC(CCC(=O)O)C(=O)O (configuration not stated)
inactive: [1] | [2] | [3] | [4] | [5] | [6] | [7] | [8] | [9] | [10] | [11] | [12] | [13] | [20] | [15] | [16] | [17] | [18]

CS(=O)(=O)O
inactive: [1] | [2] | [3] | [4] | [5] | [6] | [7] | [8] | [9] | [10] | [11] | [12] | [13] | [14] | [15] | [16] | [17] | [18]
